PubChem BioAssay AID1850 (Southern Research Specialized Biocontainment Screening …, 2009)
Values joined by “and” are separate entries in the source; they are usually repeats but may differ in a detail not shown here. Identical values can stand only once. Screen size: about 310,000 compounds; about 1,000 (0.32%) were called active. The rule behind the calls is not given here. A selection follows. Measured potencies and affinities stand elsewhere.

Test: Inhibition of PhoP regulon, Salmonella typhi GFP reporter cells, confirmation, 4 h (AID 1850);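 note: 0% = induced wells with vehicle and 100% = uninduced wells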
Conditions: Salmonella Typhi PhoP-promoter GFP reporter, fluorescence, at 50 µM, stronger effect = higher value

Row | Compound | inhibition
1 | O=C1[C@@H]2Cc3c([nH]c4ccccc34)C(c3ccc(Cl)cc3)N2C(=O)CN1CCO (some centres undefined) | 3.36% (inactive)
2 | CC(=O)NC(=S)Nc1ccccc1N1CCCCC1 | -7.09% (inactive)
3 | COc1ccc(-c2nnc(-c3ccccc3O)o2)cc1 | 3.32% (inactive)
4 | CCC(C(=O)N1CCCCCC1)n1nc(C)n2c(cc3occc32)c1=O (centres undefined) | -32.5% (inactive)
5 | CS(=O)(=O)N(CC(=O)Nc1ccccc1C(=O)NCc1ccco1)c1ccc2c(c1)OCCO2 | -8.68% (inactive)
6 | Cc1c(C(=O)N2CCOCC2)sc2ncn(CC(=O)N3CCC(C)CC3)c(=O)c12 | 0.7% (inactive)
7 | Clc1ccc(COC(Cn2ccnc2)c2ccc(Cl)cc2Cl)cc1 (centres undefined) | -0.54% (inactive)
8 | Clc1ccc(COC(Cn2ccnc2)c2ccc(Cl)cc2Cl)c(Cl)c1 (centres undefined) | -1.14% (inactive) and 1.85% (inactive)
9 | Cn1ccsc1=NC(=O)c1ccc(S(=O)(=O)C(F)F)cc1 | 2.31% (inactive)
10 | CCOc1ccccc1-c1nc(-c2ccc(NC(=O)Cc3ccccc3OC)cc2)no1 | 1.73% (inactive) and -10.4% (inactive)
11 | O=C(Cn1cc[n+](CC(=O)c2ccccc2)c1)c1ccccc1 | 18.8% (inactive)
12 | C[n+]1ccn(CC(=O)c2ccc(Cl)cc2)c1 | -7.58% (inactive)
13 | O=C(Cn1c[n+](CC(=O)c2ccc([N+](=O)[O-])cc2)cn1)c1ccc([N+](=O)[O-])cc1 | 7.72% (inactive) and 18.6% (inactive)
14 | O=C(C[n+]1ccn(-c2ccccc2)c1)c1ccc([N+](=O)[O-])cc1 | 4.4% (inactive)
15 | O=c1c(/C=N\NS(=O)(=O)c2ccccc2)coc2ccc(Cl)cc12 | -7.39% (inactive)
16 | C/C(=C\c1ccccc1)CN1CCN(C(C)C)C(CCO)C1 (centres undefined) | -0.3% (inactive)
17 | CC1=CC(c2ccccc2)n2ncnc2N1 (centres undefined) | 3.87% (inactive)
18 | COC/C=C/C1=CC2=CC(=O)C(C)(OC(=O)c3cnc4ccccc4n3)C(=O)C2=CN1CCc1ccccn1 (centres undefined) | 0.66% (inactive)
19 | CC(C)c1ccccc1OCC(O)CN(CC(O)COc1cccc2ccccc12)C(C)C (centres undefined) | -6.27% (inactive)
20 | CCN(CCNCC(O)COCc1ccc(Cl)cc1)c1cccc(C)c1 (centres undefined) | -1.24% (inactive)
21 | Cc1c(Cl)cccc1NC(CC(=O)c1ccccc1)C(=O)OCC(=O)c1cccs1 (centres undefined) | -2.54% (inactive)
22 | Cc1ccc(S(=O)(=O)NNC2=NS(=O)(=O)c3ccccc32)c(C)c1 | 0.74% (inactive)
23 | CC(=O)Nc1ccc(S(=O)(=O)NNC(=O)COc2cccc(C)c2)cc1 | 9.44% (inactive)
24 | Cc1cccc(NC(=O)Nc2ccc(S(N)(=O)=O)cc2)c1 | -0.31% (inactive)

Row | Compound | inhibition
25 | Cc1ccc(S(=O)(=O)NNc2ccccc2)cc1 | 32.1% (inactive)
26 | Cc1ccc(S(=O)(=O)NNC(=O)C(=O)NNS(=O)(=O)c2ccc(C)cc2)cc1 | -7.52% (inactive)
27 | Cc1ccc(S(=O)(=O)NNC(=O)Nc2cccc(F)c2)c(C)c1 | -7.92% (inactive)
28 | CCOC(=O)N1CCN(Cc2nc3cc(NC(=O)c4cccs4)ccc3n2C)CC1 | -16.8% (inactive)
29 | COc1cc(CNn2cn[nH]c2=S)ccc1OCC(=O)NC(C)(C)C | -5.11% (inactive)
30 | CC(=O)N1CN2CN(C(C)=O)CC(C(=O)c3ccc([N+](=O)[O-])cc3)(C2)C1 | 5.88% (inactive)
31 | CCOC(=O)c1ccccc1NC(=O)CSc1nc2ccccc2n1CC(=O)N1CCCC1 | -7.2% (inactive)
32 | CN(C)c1ccc(/C=C/c2nc3ccccc3s2)cc1 | -9.15% (inactive)
33 | Cc1nc2ccc(C(=O)Nc3ccc(N(C)C)cc3)cc2s1 | -5.67% (inactive)
34 | CC(C)CNC(=O)C(=O)NCCCN1CCOCC1 | 3.18% (inactive)
35 | CCOc1ccc(N2C(=O)CC(NCCc3c[nH]c4ccccc34)C2=O)cc1 (centres undefined) | 6.97% (inactive)
36 | CCOc1ccc(NC(=O)CSc2nc3ccccc3nc2N2CC(C)OC(C)C2)cc1 (centres undefined) | -3.96% (inactive)
37 | COc1ccc(CNC(=O)C2CCN(S(=O)(=O)c3ccc4c(c3)CC(C)N4C(C)=O)CC2)cc1 (centres undefined) | 1.71% (inactive)
38 | CN(C)CCCN(C(=O)COc1ccccc1)c1nc2ccc(F)cc2s1 | -2.75% (inactive)
39 | CN(C)CCCN(C(=O)CCc1ccccc1)c1nc2ccc(Cl)cc2s1 | 0.73% (inactive)
40 | CN(C)CCCN(C(=O)COc1ccc(Cl)cc1)c1nc2ccc(F)cc2s1 | 14% (inactive)
41 | CN(C)CCCN(C(=O)COc1ccc(Cl)cc1)c1nc2c(F)cccc2s1 | 8.92% (inactive)
42 | Cc1ccc2nc(N(CCCN(C)C)C(=O)COc3ccc(Cl)cc3)sc2c1 | 6.88% (inactive)
43 | Cc1ccc2nc(N(CCCN(C)C)C(=O)CCc3ccccc3)sc2c1 | -4.72% (inactive)
44 | COc1cccc2sc(N(CCCN(C)C)C(=O)COc3ccc(Cl)cc3)nc12 | -1.1% (inactive)
45 | CN(C)CCCN(C(=O)CCc1ccccc1)c1nc2ccc(F)cc2s1 | 1.04% (inactive)
46 | CCOc1ccc(Oc2cc(N)cc([N+](=O)[O-])c2)cc1 | -14.2% (inactive)
47 | O=C(c1ccc(F)cc1F)N1CCN(c2n[nH]c(=O)[nH]c2=O)CC1 | -2.71% (inactive)
48 | COC(=O)c1nnn(CC(=O)NC(=O)Nc2c(C)cccc2C)c1C(=O)OC | -3.97% (inactive)

Row | Compound | inhibition
49 | CCN(CC(=O)NCCc1ccc(Cl)cc1)Cc1nc2ccccc2c(=O)[nH]1 | -9.11% (inactive)
50 | Cc1ccc(NC(=O)CN2C(=O)S/C(=C\c3ccc(OCC(=O)O)c(Br)c3)C2=O)cc1 | -6.05% (inactive)
51 | CC1(C)OC(=O)C(=CNc2ncccn2)C(=O)O1 | -4.83% (inactive)
52 | CCSc1nnc(NC(=O)CSc2ncccn2)s1 | -1.89% (inactive)
53 | Cc1ccc(N2CC(NC(=O)C3CC3)CC2=O)cc1 (centres undefined) | 9.02% (inactive)
54 | Cn1c(N)c(C(=O)COC(=O)CN2C(=O)c3ccccc3C2=O)c(=O)n(C)c1=O | -5.68% (inactive)
55 | CCN1CCN(CCCNC(=O)CCCn2nc(C)c3sc4ccccc4c3c2=O)CC1 | 0.59% (inactive)
56 | Brc1ccccc1OCCNCc1ccccc1 | 11.4% (inactive)
57 | Cc1ccc(OCCOCCN(C)C)c(Cl)c1 | 2.62% (inactive)
58 | Clc1ccc(Cl)c(OCCCCNCc2ccccc2)c1 | 13.1% (inactive)
59 | CCN(CC)CCOCCOc1ccc(Cl)c2ccccc12 | 1.79% (inactive)
60 | Cc1cc(Br)ccc1OCCNCc1ccccc1 | 11.4% (inactive)
61 | COCCCNCCCOc1ccc(Cl)cc1Br | 4.69% (inactive)
62 | CCOc1ccccc1OCCCNCc1ccccc1 | -6.34% (inactive)
63 | COCCNCCCOc1ccc(Br)cc1Cl | 5.48% (inactive)
64 | O=C(O)C1C2C=CC(C2)C1C(=O)NCCCN1CCCC1=O (centres undefined) | -1.57% (inactive)
65 | Cn1c(Cn2c(=O)sc3ccccc32)nnc1SCC(=O)N1CCCC1 | 0.97% (inactive)
66 | NS(=O)(=O)c1ccc(NCCCn2ccnc2)c([N+](=O)[O-])c1 | 9.73% (inactive)
67 | Cc1ccc(NC(=O)CCC(=O)NNC(=S)Nc2ccc(F)cc2F)cc1C | -6.55% (inactive)
68 | NNC(=O)C(=O)Nc1ccc(Cl)c(Cl)c1 | -4.15% (inactive)
69 | O=C(CSC1=NC(=O)C(c2ccccc2)C(=O)N1)Nc1ccccc1Cl (centres undefined) | 7.4% (inactive)
70 | Cc1ccc(Cl)cc1NC(=O)CSC(N)=O | -1.36% (inactive)
71 | Cc1ccc(NC(=O)CSCC#N)cc1Cl | -2.58% (inactive)
72 | COc1cccc(NC(=O)CSC(N)=O)c1 | -6.88% (inactive)

Row | Compound | inhibition
73 | NCCc1nnc(SCC(=O)Nc2cccc(Cl)c2)o1 | 5.27% (inactive)
74 | O=C(CCC(=O)N1CCCC1)Nc1ccc(Cl)c(Cl)c1 | -7.42% (inactive)
75 | CC(=O)NC1C(=O)N=C(SCC(=O)Nc2cccc(Cl)c2)NC1=O (centres undefined) | 11.8% (inactive)
76 | O=C(CSc1ccccn1)N1CCCC(Nc2ccc(F)c(F)c2)C1 (centres undefined) | -15.8% (inactive)
77 | CC(C)(C)OC(=O)NCc1ccc(CNC(=O)c2[nH]cnc2C(=O)N[C@@H](Cc2ccccc2)C(=O)OC(C)(C)C)cc1 | -19.7% (inactive)
78 | COc1ccc(CCC(=O)NNC(=O)Nc2cccc(Cl)c2)cc1 | -3.45% (inactive)
79 | Cc1cc(C(=O)Nc2cccnc2)no1 | -7.65% (inactive)
80 | N#CCSc1nc(-c2ccccc2)c2cc(Cl)ccc2n1 | -0.85% (inactive)
81 | COCCCn1c(=O)c2ccccc2n(Cc2cc(C(=O)OC)ccc2OC)c1=O | 5.08% (inactive)
82 | CCOC(=O)CC1C(=O)NCCN1C(=O)c1cccc(OC)c1 (centres undefined) | -7.55% (inactive)
83 | COCCn1nnnc1C(c1ccc(OC)c(OC)c1)N1CCN(c2nc3ccccc3s2)CC1 (centres undefined) | -9.37% (inactive)
84 | COc1ccccc1N1CCN(S(=O)(=O)CCNC(=O)C2CCCCC2)CC1 | -2.35% (inactive)
85 | N#CCSCC(=O)Nc1ccc(Cl)cc1 | 6.54% (inactive)
86 | CCOc1ccc(NC(=O)CSC(N)=O)cc1 | -9.69% (inactive)
87 | O=C(N/N=C\c1ccc(O)c([N+](=O)[O-])c1)c1ccccc1-n1cccc1 | -6.79% (inactive)
88 | COc1ccc(N(CN2C(=O)c3ccccc3C2=O)C(=O)COc2ccc(Cl)cc2Cl)cc1 | -5.69% (inactive)
89 | CN(C)CCCN1c2ccccc2Sc2ccc(Cl)cc21 | 9.15% (inactive)
90 | CN(C)CCCN1c2ccccc2CCc2ccccc21 | 8.39% (inactive) and 6.67% (inactive)
91 | CCNS(=O)(=O)c1ccc(NC(=O)c2ccc(Cn3cc(Br)cn3)o2)cc1 | -4.21% (inactive)
92 | O=C(CCn1nc(-c2ccccc2)c2ccccc2c1=O)N1CCN(c2ccccc2)CC1 | 6.41% (inactive)
93 | CC1CCN(C(=O)Cn2cnc3c(cnn3C(C)(C)C)c2=O)CC1 | -6.14% (inactive)
94 | Cc1nc(SCC(=O)c2ccccc2)[nH]c(=O)c1Oc1ccc(Cl)cc1 | -6% (inactive)
